The campaign covered roughly 2,500 compounds. About 360 (14%) were called active.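 How the source made its calls: active means signal-lowering compounds whose fitted half-maximal concentration AC50 is no higher than ten times their top tested concentration; inconclusive means flat curve with 30 to 70% inhibition, or poor fit; inactive means flat within 30%, signal increase, or AC50 above limit.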 These entries were drawn from the full list.
assay: non-specific inhibitors of H2O2 luminol chemiluminescence – biochemical, luminescence, no ALR or DTT, cherry-pick, artefact control for ALR inhibitor project, dose response (AID 540356); conditions: HRP/H2O2 luminol luminescence counterscreen; series mostly up to 10 µM

Row | SMILES | AC50
1 | CN=C(SCc1ccccc1)c1c(O)n(C)c(=O)n(C)c1=O | inactive
2 | C=CCN1C(=O)NC(=O)/C(=C\c2ccc(-c3ccccc3[N+](=O)[O-])o2)C1=O | inactive
3 | Cc1ccc(/C=C2\C(=O)NC(=O)N(CCc3ccc(F)cc3)C2=O)s1 | inactive
4 | O=C(O)C12C3CCCC1C32c1ccccc1 (stereo not given) | inactive
5 | NCCc1ccc(O)c(O)c1 | 6.13 µM (active)
6 | N/C(=N\[N+](=O)[O-])N/N=C/c1ccc(O)cc1 | inactive
7 | CCc1ccc(N2C(=O)NC(=O)/C(=C\C=C\c3ccco3)C2=O)cc1 | inactive
8 | C/C(CCc1c[nH]c2ccccc12)=N\O | inactive
9 | Cc1ccc(/C=C2\C(=O)NC(=O)N(Cc3ccccc3Cl)C2=O)o1 | inactive
10 | Cn1c(O)c(/C=N/Nc2ccccc2)c(=O)n(C)c1=O | 1.32 µM (active)
11 | CC(=O)Nc1ccccc1OP1(=O)COc2ccccc2OC1 | inactive
12 | CNCCc1ccc(O)c(O)c1 | inactive
13 | CC1=NN(c2ccccc2)C(=O)C1/C=C1/C(=O)NC(=O)N(c2cc(C)cc(C)c2)C1=O (stereo not given) | inactive
14 | CCCN1CCc2cccc3c2[C@H]1Cc1ccc(O)c(O)c1-3 | 9.91 µM (active)
15 | CCNc1ccc(P(=S)(N(C)C)N(C)C)cc1 | inactive

— PubChem BioAssay AID540356 (Broad Institute, 2011)
